From PubChem BioAssay
A selection: hits, their analogues and other compounds. The true share with any hit is near 2.8%.
Peg3 prom inh – reduces Peg3 promoter-driven luciferase expression in HeLa; HeLa PEG-Prom luciferase reporter, luminescence, overnight; inhibition, % at 20 µM; 360,000 compounds, 1.7% hits; AID 588405;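 active means inhibition of at least 50% at 20 µM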
Shn3 inh set2 – reduces Shn3 3'UTR luciferase signal in osteoblasts | Clone20 osteoblast Shn3 3'UTR firefly luciferase, 24 h | inhibition, % at 12.5 µM | 360,000 compounds, 0.52% hits;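 active means mean inhibition of at least 75% with every replicate also reaching 75%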
TRPM1 prom inh – inhibitors of MITF-driven TRPM1 promoter in melanoma cells. inhibition, % at 12.5 µM. 330,000 compounds, 0.83% hits. SK-MEL-5 TRPM1 promoter luciferase, 24 h;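 active means mean inhibition across replicates of 60% or more, whatever share of single replicates reaches that level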
LMP1 NFkB inh – Epstein-Barr LMP1 NF-kappaB reporter inhibition; LMP1-induced NF-kappaB luciferase reporter cells, luminescence; inhibition, % at 12.5 µM; 350,000 compounds, 0.69% hits; AID 504558; in the data active means inhibition above about 41%
HIF-2a block – HIF-2a inhibition. 786-0 RCC cells HIF-2a reporter, luciferase luminescence, overnight. 360,000 compounds, 0.72% hits. AID 624352. inhibition, % at 18.8 µM;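 active means inhibition of the luminescence signal of 40% or more relative to plate controls, in a single-dose primary screen at 18.75 µM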
PAX8 inh HTS – inhibitors of PAX8 transcriptional activity in RMG-I cells; 360,000 compounds, 1.2% hits; AID 652154; RMG-I TPO-luciferase reporter, SteadyGlo, 24 h; inhibition, % at 12.6 µM;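 active means mean replicate inhibition at least 60% with every replicate also reaching 60%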;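 further: luciferase light reporting Pax8 driven TPO promoter activity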
Numbers stand for hits; . = inactive; ? = inconclusive; / = no result given.

SMILES | Peg3 prom inh | Shn3 inh set2 | TRPM1 prom inh | LMP1 NFkB inh | HIF-2a block | PAX8 inh HTS
CCCNC(=O)C[C@@H]1CC[C@H]2[C@H](COc3ccc(NC(=O)Nc4cccc(C)c4)cc3C(=O)N2C)O1 | / | / | / | / | / | .
Cc1cccc(OCc2nc(-c3cccnc3)no2)c1 | . | . | . | . | . | 92
CO[C@H]1CN(C)C(=O)c2cc(NC(=O)c3nc4ccccc4s3)ccc2OC[C@@H](C)N(Cc2cccnc2)C[C@H]1C | / | / | / | / | / | .
COC/C=C/C1=CC2=CC(=O)C(C)(OC(=O)c3cnc4ccccc4n3)C(=O)C2=CN1C1CC1 (centres undefined) | . | . | . | . | . | 65.9
O=C(N/C(=C/c1ccccc1Cl)C(=O)N1CCOCC1)c1ccccc1 | . | . | . | 67 | . | .
CN(C)CCNC(=O)c1cccc2ccc(-c3ccc(-c4ccccc4)cc3)nc12 | 93.4 | . | 70.5 | . | . | .
Cc1cc(C)c(S(=O)(=O)N2CCN(C(=O)c3cc(=O)[nH]c4ccccc34)CC2)c(C)c1 | . | . | . | . | . | .
CC(C)(C)c1nc(NCCN2CCOCC2)c2nnn(Cc3ccccc3Cl)c2n1 | . | 84 | . | . | . | /
CCc1cc(C(=O)N/N=C/c2ccc(O)cc2O)c2ccccc2n1 | 51.7 | 93.3 | 68.4 | . | . | 66.5
COc1ccc(/C=N\NC(=O)c2ccccc2Cl)cc1COc1c(F)c(F)c(F)c(F)c1F | . | . | . | . | . | /
COCc1nn2c(N)c(C#N)cnc2c1-c1ccccc1 | . | 95 | . | . | . | /
CCn1cc(C(=O)NCCCN2CC(C)CC(C)C2)c(=O)c2cc(S(=O)(=O)N(C)C3CCCCC3)ccc21 (centres undefined) | 73 | . | . | . | . | .
CC1(C)CC(N2CCCCC2)=CC(=[N+]2CCCCC2)C1 | . | ? | . | . | . | 75
Cc1cc(Br)ccc1N=C1C(=O)Nc2ccccc21 | . | . | . | . | . | .
COc1cccc(-c2ccc3c(c2)[C@@H]2[C@@H](CCN2S(=O)(=O)c2cn(C)cn2)[C@H](CO)N3)c1 | / | / | / | / | / | .
Cc1ccccc1NC(=O)c1c([N+](=O)[O-])c(C(C)(C)C)nn1C | . | . | . | 55 | . | .
CN1C(=O)c2cc(NC(=O)Nc3ccccc3F)ccc2OC[C@@H]2O[C@@H](CC(=O)NCc3ccc(-c4ccccc4)cc3)CC[C@H]21 | / | / | / | / | / | .
COc1cccc(/C=N\NC(=O)c2ccc(C)nc2)c1 | . | . | . | 86 | . | .
Cc1ccc(Cn2c(O)c(N=NC(=S)Nc3ccccc3F)c3cc(S(=O)(=O)N4CCOCC4)ccc32)cc1 | . | . | . | . | . | .
O=C(Nc1ccc(N2CCN(c3ncccc3C(F)(F)F)CC2)nc1)c1cccs1 | 104 | . | . | . | . | .
Cc1ccc2c(C)nc(N/C(N)=N/S(=O)(=O)c3ccc([N+](=O)[O-])cc3)nc2c1 | . | . | . | . | . | .
Cc1ccc(-n2nnc3c(=O)n(CC(=O)NCc4ccco4)cnc32)cc1 | . | . | / | . | . | .
CC1S/C(=C(\C#N)C(=O)NCc2ccco2)N(Cc2ccco2)C1=O (centres undefined) | . | . | . | 41 | . | /
COc1ccc(Cl)cc1NC(=O)CN(C)CC(=O)NCc1cccs1 | . | . | / | . | . | .
CC(C)(C)n1nnnc1C(c1ccc(C(F)(F)F)cc1)N(Cc1ccccc1)Cc1ccco1 (centres undefined) | . | 87.5 | . | . | . | /
SMILES | Peg3 prom inh | Shn3 inh set2 | TRPM1 prom inh | LMP1 NFkB inh | HIF-2a block | PAX8 inh HTS
COc1ccc(NC(=O)N(C)C[C@H]2Oc3ccc(NC(=O)CCN4CCOCC4)cc3CC(=O)N([C@@H](C)CO)C[C@H]2C)cc1 | / | / | / | / | / | .
COc1ccc([Si](C)(C)[C@@H]2[C@@H](CCn3cc(CCO)nn3)O[C@]3(C(=O)N(Cc4cccc(N5CCOC5=O)c4)c4ccccc43)[C@H]2C)cc1 | / | / | / | / | / | 100.2
CC(C)NC(=O)Nc1ccc2c(c1)C(=O)N([C@H](C)CO)C[C@@H](C)[C@H](CN(C)C(=O)Nc1ccc(C(F)(F)F)cc1)OCCCC[C@@H](C)O2 | / | / | / | / | / | 68
Fc1cccc(CN2C[C@@H]3N[C@H](C2)C3c2ccc(-c3cncnc3)cc2)c1 (some centres undefined) | / | / | / | / | / | .
CCCNC(=O)N1CC2(C1)CN(C(=O)COC)[C@@H](CO)c1[nH]c3cc(OC)ccc3c12 | / | / | / | / | / | .
O=C(Nc1ccc(N2CCN(C(=O)c3ccco3)CC2)c(Cl)c1)c1cc2ccccc2o1 | 100.2 | 89.6 | 70.3 | . | . | /
C[C@@H]1CN([C@H](C)CO)C(=O)c2cc(-c3ccc(F)cc3)cnc2O[C@@H]1CN(C)C(=O)c1ccccn1 | / | / | / | / | / | .
